Among the data in PubChem BioAssay (NCI) are growth inhibition values, retold here.

Each structure is given as a SMILES string. This is part of a sample that, as a whole, favours compounds with a hit. Of some 79,000 tested, about 15% had one in any assay. A number with no mark means an inactive call. Calls of active or inactive are those of the source. Rule as the data show it: active = growth inhibition above about 70%; inactive = the rest.

The first assay can be described thus: NCI Yeast Anticancer Drug Screen. Data for the cln2 rad14 strain (AID 165).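 Also: 0% = growth equal to vehicle treated cultures.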 Conditions: S. cerevisiae cln2 rad14 strain, at 50.0 µM, hits give high values. Put shortly:
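Compounds are applied to the cln2 rad14 yeast strain, and growth is then compared with that of vehicle-treated cultures to give inhibition.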
Turning to `COC(=O)CC(C(C(=O)OC)C(=O)OC)N1C(=O)OCC1c1ccccc1` (stereo not given), the growth inhibition was -12.3%.
On the same count and under the same terms, for `ClCCOCCOc1ccccc1Cl` the value was -9.95%; for `O=c1c2ccccc2oc2cc([N+](=O)[O-])cc([N+](=O)[O-])c12`, 38.4%.
As for `Cc1ccc(S(=O)(=O)c2cc3ccccc3oc2=O)cc1`, the growth inhibition is -40%.
For `Nc1ccc(Br)c(N)c1`, the growth inhibition was -16.9%.
On the same count and under the same terms, for `COC1=CC(=O)c2ccccc2C1(CCC=C(C)C)C1=NC(C)(C)CO1` (stereo not given) the value was 5.65%; for `O=C(Nc1cccc(C(=O)NCCCO)c1)/C(=C/c1ccccc1)NC(=O)c1ccccc1`, 9.35%; for `CC1(C)COC(c2ccc(CC(Cc3ccc(C4(C(C)(C)C)OCC(C)(C)CO4)cc3)C(=O)O)cc2)(C(C)(C)C)OC1`, 5.15%.
Still for that read-out and setting: for `CCN(CC)CCN(CCN(CC)CC)c1c(OC)cccc1OC` the value was -14.4%.
The same measure, in the same setting: for `CCOC(=O)NC(=O)c1cn(CCCCCCCCCCC(=O)NCCCN2CCN(CCCNC(=O)CCCCCCCCCCn3cc(C(=O)NC(=O)OCC)c(=O)[nH]c3=O)CC2)c(=O)[nH]c1=O` the value was -27.4%; for `CCCCN(CCCC)CC(O)c1cc(-c2ccc(C(F)(F)F)cc2)nc(-c2ccc(C(F)(F)F)cc2)c1` (stereo not given), -24.2%.
Take `C=CCCCCCCCCC(=O)NCCCN1CCOCC1`: the growth inhibition is 83.6% (active).
Same read-out and setting: for `CC1(C)OC(=O)C=C([O-])O1.CC1(C)OC(=O)C=C([O-])O1.CC[O-].CC[O-].[Ti+4]` the value was -8.95%; for `CSc1nnc(SCc2nn3c(=O)cc(C)nc3s2)s1`, 10%; for `CC1CCCN(C(=O)Nc2ccc([N+](=O)[O-])cc2)C1` (stereo not given), 25.8%.
As to `CC(=O)OCCc1cccc(C)c1`, the growth inhibition was -30.4%.
As to `CCOC(=O)C(NC(=O)CC(C)C)(N1CCN(c2cc3c(cc2F)c(=O)c(C(=O)O)cn3C2CC2)CC1)C(F)(F)F` (stereo not given), the growth inhibition was 12.5%.
Consider `COc1cc2c(c([N+](=O)[O-])c1)NC(=O)CC(C)S2` (stereo not given), for which the growth inhibition is -9.4%.
Still for that read-out and setting: for `CN(/N=C\c1ccc2ccccc2c1)C1=NCCN1` the value was -63%; for `S=c1c2ccccc2sn1-c1ccccc1`, -0.85%.
As to `c1cc2c3c(cccc3c1)N=S=N2`, the growth inhibition is -62.6%.
For `Cc1cccc2nc(-c3ccccn3)n(CCc3ccccn3)c12`, the growth inhibition is -18.5%.
Regarding `N#CCC(=O)N1CCCC1`, the growth inhibition is -8.6%.
On the same count and under the same terms, for `CCC1([N+](=O)[O-])CC2C=CC1C2` (stereo not given) the value was -4.15%.
On the same count and under the same terms, for `O=C1C=CC(CCCCCn2ccc(=O)[nH]c2=O)C(=O)N1` (stereo not given) the value was 13.8%.
The same measure, in the same setting: for `COc1cc(C(=O)C(C=O)c2ccccc2)c([N+](=O)[O-])cc1OC` (stereo not given) the value was 25.8%; for `O=C1CC(Cc2n[nH]c3c2CCC3)CC(=O)N1`, -16.4%.
Consider `CCC(=O)/C=C/C1=C(C)CCCC1(C)C`, for which the growth inhibition was -5.8%.
Still for that read-out and setting: for `CCc1nc(-c2ccccc2)nc2c1nc(-c1ccc(C)cc1)n2Nc1ccccc1` the value was -0.25%; for `O=c1oc2ccccc2c2ccccc12`, -5.95%.
The same measure, in the same setting: for `CCOC(=O)C1CN(C)C(=O)C1=O` (stereo not given) the value was 2.35%; for `CCCCCC[C@@H](O)C/C=C\CCCCCCCC(=O)OCC(C)O` (stereo not given in full), -30.6%.
Consider `OC1CCCCC1OC1CCc2ccccc2C1` (stereo not given), for which the growth inhibition is 29.9%.
`O=[N+]([O-])c1cccc(C(O)(C(F)(F)F)C(F)(F)F)c1`: the growth inhibition was 24.1%.
Same read-out and setting: for `Cc1ccc(S(=O)(=O)NC(=O)C2(Br)S(=O)(=O)OCCOS2(=O)=O)cc1` the value was -54.9%; for `O=C(CCN1C(=O)NC(c2ccccc2)(c2ccccc2)C1=O)NCCN1CCOCC1`, 0.95%.
Still for that read-out and setting: for `C[N+]1=C(/C=C/Nc2ccc(Cl)cc2)C(C)(C)c2ccccc21` the value was -2.55%.
Still for that read-out and setting: for `Brc1c2ccccc2cc2ccccc12` the value was -8.8%.
Turning to `COC(=O)c1cc(C)ncc1C#N`, the growth inhibition was 0.3%.
Same read-out and setting: for `COc1ccc(Nc2nc3c([nH]2)c(=O)n(C)c(=O)n3C)cc1` the value was 6.9%.

The next assay can be described thus: NCI Yeast Anticancer Drug Screen. Data for the bub3 strain (AID 167). Conditions: S. cerevisiae bub3 mutant strain, at 50.0 µM, hits give high values. Summed up: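 Readout: yeast growth inhibition, expressed relative to vehicle-only wells. The test organism is a mutant strain from a panel with lesions in DNA repair or checkpoint genes.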
As for `COC(=O)CC(C(C(=O)OC)C(=O)OC)N1C(=O)OCC1c1ccccc1` (stereo not given), the growth inhibition was -17.9%.
With `ClCCOCCOc1ccccc1Cl`, the growth inhibition was -22.1%.
Same read-out and setting: for `O=c1c2ccccc2oc2cc([N+](=O)[O-])cc([N+](=O)[O-])c12` the value was 0.9%; for `Cc1ccc(S(=O)(=O)c2cc3ccccc3oc2=O)cc1`, -11.2%.
On the same count and under the same terms, for `Nc1ccc(Br)c(N)c1` the value was -21.6%.
As for `COC1=CC(=O)c2ccccc2C1(CCC=C(C)C)C1=NC(C)(C)CO1` (stereo not given), the growth inhibition was -8.6%.
The same measure, in the same setting: for `O=C(Nc1cccc(C(=O)NCCCO)c1)/C(=C/c1ccccc1)NC(=O)c1ccccc1` the value was -2.4%.
With `CC1(C)COC(c2ccc(CC(Cc3ccc(C4(C(C)(C)C)OCC(C)(C)CO4)cc3)C(=O)O)cc2)(C(C)(C)C)OC1`, the growth inhibition was 3.8%.
As for `CCN(CC)CCN(CCN(CC)CC)c1c(OC)cccc1OC`, the growth inhibition is 9.15%.
The same measure, in the same setting: for `CCOC(=O)NC(=O)c1cn(CCCCCCCCCCC(=O)NCCCN2CCN(CCCNC(=O)CCCCCCCCCCn3cc(C(=O)NC(=O)OCC)c(=O)[nH]c3=O)CC2)c(=O)[nH]c1=O` the value was 2.25%.
Same read-out and setting: for `CCCCN(CCCC)CC(O)c1cc(-c2ccc(C(F)(F)F)cc2)nc(-c2ccc(C(F)(F)F)cc2)c1` (stereo not given) the value was -33.8%.
On to `C=CCCCCCCCCC(=O)NCCCN1CCOCC1`, for which the growth inhibition is 85% (active).
For the compound `CC1(C)OC(=O)C=C([O-])O1.CC1(C)OC(=O)C=C([O-])O1.CC[O-].CC[O-].[Ti+4]`, the growth inhibition was -11.7%.
On to `CSc1nnc(SCc2nn3c(=O)cc(C)nc3s2)s1`, for which the growth inhibition is 5.55%.
On to `CC1CCCN(C(=O)Nc2ccc([N+](=O)[O-])cc2)C1` (stereo not given), for which the growth inhibition is 59.4%.
The same measure, in the same setting: for `CC(=O)OCCc1cccc(C)c1` the value was -10.7%; for `CCOC(=O)C(NC(=O)CC(C)C)(N1CCN(c2cc3c(cc2F)c(=O)c(C(=O)O)cn3C2CC2)CC1)C(F)(F)F` (stereo not given), -24.9%.
Still for that read-out and setting: for `COc1cc2c(c([N+](=O)[O-])c1)NC(=O)CC(C)S2` (stereo not given) the value was 17.4%.
On the same count and under the same terms, for `CN(/N=C\c1ccc2ccccc2c1)C1=NCCN1` the value was 4.1%; for `S=c1c2ccccc2sn1-c1ccccc1`, -12.9%; for `c1cc2c3c(cccc3c1)N=S=N2`, 20.9%.
Consider `Cc1cccc2nc(-c3ccccn3)n(CCc3ccccn3)c12`, for which the growth inhibition was -8.2%.
For the compound `N#CCC(=O)N1CCCC1`, the growth inhibition is -14.3%.
The same measure, in the same setting: for `CCC1([N+](=O)[O-])CC2C=CC1C2` (stereo not given) the value was -21.7%; for `O=C1C=CC(CCCCCn2ccc(=O)[nH]c2=O)C(=O)N1` (stereo not given), -6.6%.
`COc1cc(C(=O)C(C=O)c2ccccc2)c([N+](=O)[O-])cc1OC` (stereo not given): the growth inhibition is 43%.
With `O=C1CC(Cc2n[nH]c3c2CCC3)CC(=O)N1`, the growth inhibition is -10%.
In the case of `CCC(=O)/C=C/C1=C(C)CCCC1(C)C`, the growth inhibition is 5.8%.
As to `CCc1nc(-c2ccccc2)nc2c1nc(-c1ccc(C)cc1)n2Nc1ccccc1`, the growth inhibition was -4.45%.
With `O=c1oc2ccccc2c2ccccc12`, the growth inhibition was 1.25%.
As for `CCOC(=O)C1CN(C)C(=O)C1=O` (stereo not given), the growth inhibition was -0.05%.
With `CCCCCC[C@@H](O)C/C=C\CCCCCCCC(=O)OCC(C)O` (stereo not given in full), the growth inhibition is -2.85%.
With `OC1CCCCC1OC1CCc2ccccc2C1` (stereo not given), the growth inhibition was 50%.
As to `O=[N+]([O-])c1cccc(C(O)(C(F)(F)F)C(F)(F)F)c1`, the growth inhibition is 42.7%.
Still for that read-out and setting: for `Cc1ccc(S(=O)(=O)NC(=O)C2(Br)S(=O)(=O)OCCOS2(=O)=O)cc1` the value was 24.6%.
On the same count and under the same terms, for `O=C(CCN1C(=O)NC(c2ccccc2)(c2ccccc2)C1=O)NCCN1CCOCC1` the value was -2%; for `C[N+]1=C(/C=C/Nc2ccc(Cl)cc2)C(C)(C)c2ccccc21`, -1.8%; for `Brc1c2ccccc2cc2ccccc12`, 63.4%.
For `COC(=O)c1cc(C)ncc1C#N`, the growth inhibition was 2.95%.
Same read-out and setting: for `COc1ccc(Nc2nc3c([nH]2)c(=O)n(C)c(=O)n3C)cc1` the value was -1.3%.
